Assay results published in the supplement of paper PMC6555819.

Columns and labels:
Assay in all cases: PBM binding z-score (relative to random genomic background probes); higher = stronger binding; sequences stand for … in GC…GCGATTGACAGCGTAGAATGAAGG
[1] = system: RARb homodimer (NR concentration 270 nM)
How it was run: (§1)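 Custom Agilent 4×180K protein-binding microarrays carried double-stranded probes, each with a 34-nt variable region. These regions held direct-repeat seeds, single-nucleotide variants, half-site ablations and random human genomic background sequences. Ligand-free nuclear receptor dimers were incubated on the arrays for 1 h, antibodies against each partner (one per run) detected binding, and scanned fluorescence was regression-normalized. Binding z-scores take the random background probes as reference.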

[2] = system: RARg:RXRa (NR concentration 270 nM, RXRa partner concentration 90 nM)
How it was run: as §1

[3] = system: RARg homodimer (NR concentration 270 nM)
How it was run: as §1

[4] = system: RXRa DBDmut IVT, anti-RXR (DBD mutation: RXRa K156A/R161A, NR concentration 90 nM)
How it was run: as §1

[5] = system: RXRa homodimer (NR concentration 180 nM)
How it was run: as §1

[6] = system: THRa homodimer (NR concentration 90 nM)
How it was run: as §1

[7] = system: VDR homodimer (NR concentration 270 nM)
How it was run: as §1

Sequence	PBM binding z-score [1]	PBM binding z-score [2]	PBM binding z-score [3]	PBM binding z-score [4]	PBM binding z-score [5]	PBM binding z-score [6]	PBM binding z-score [7]
CAAACCAGGTCACCGGAAGGTCAAAGTCCGCATG	5.65	8.7	7.24	3.06	7.56	4.28	3.95
ATATGTAGGTTAGCTGGGGTCATTCATACTAGGC	3.88	4.01	3.08	2.52	5.44	3.63	4.81
GGAACGAGGGCATTCGAGGTGATAGCATGGCGAT	1.3	1.4	1.47	2.66	1.07	0.517	1.77
ACTCGGAGGACAAAGATCAGAGCTACGCCAGTGA	-0.272	0.568	0.931	0.426	0.18	-0.696	-0.571
